The list is not random: actives were taken first. Their share in the collection is about 9.5%.
NPSR antag: antagonists of human neuropeptide S receptor cAMP signaling | Q6W5P4 | CHO-NPSR cells, cAMP TR-FRET, antagonist mode | Potency, µM (series often up to 38.3 µM), most hits filed as inhibitors | hit rate 1% among 220,000; note: nearly all actives have a fitted effect of over 50% in size
Tau fluor cs: counter-screen for tau fibril formation inhibitors | tau K18 P301L Alexa594 fluorescence, heparin fibrillization | Potency, µM (highest dose often 57.7 µM) | hit rate 0.93% among 280,000 | AID 1463; note: nearly all actives have a fitted effect of over 55% in size
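Human K18 P301L tau (15 uM unlabeled plus 0.24 uM Alexa 594-labeled, final) in 100 mM sodium acetate pH 7 was mixed with compound and 20 uM heparin and incubated 6 hr at 37 C.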
ALDH1A1 block: inhibitors of human aldehyde dehydrogenase 1A1 | P00352 | Purified ALDH1A1, NADH fluorescence, propionaldehyde substrate | Potency, µM (doses to about 75.3 µM), most hits filed as inhibitors | hit rate 7.3% among 220,000 | AID 1030; active = well fitted inhibition curve with a large enough effect, not every such curve was filed as active; inconclusive = small, poorly fitted or top-dose-only effect, or another doubt; inactive = no such curve, though single readings can be large or run the other way
Target sequence (P00352 whole entry, looked up): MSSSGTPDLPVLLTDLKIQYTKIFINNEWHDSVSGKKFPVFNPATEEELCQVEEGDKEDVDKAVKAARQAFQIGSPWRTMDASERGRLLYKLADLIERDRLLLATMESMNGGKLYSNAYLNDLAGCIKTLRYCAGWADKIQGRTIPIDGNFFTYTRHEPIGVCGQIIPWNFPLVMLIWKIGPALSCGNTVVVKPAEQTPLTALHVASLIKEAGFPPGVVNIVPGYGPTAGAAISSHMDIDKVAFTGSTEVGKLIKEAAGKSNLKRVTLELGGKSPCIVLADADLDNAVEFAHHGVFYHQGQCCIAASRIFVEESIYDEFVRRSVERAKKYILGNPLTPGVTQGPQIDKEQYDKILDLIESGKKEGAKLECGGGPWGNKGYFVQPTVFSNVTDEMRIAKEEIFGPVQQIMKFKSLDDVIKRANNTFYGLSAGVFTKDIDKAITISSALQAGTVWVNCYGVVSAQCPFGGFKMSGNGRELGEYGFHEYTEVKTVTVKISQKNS
Tau fibril FP: inhibitors of human tau fibril formation; P10636; K18 P301L tau heparin fibrillization, Alexa594 FP, 6 h; Potency, µM (doses to about 57.7 µM), most hits filed as inhibitors; hit rate 0.39% among 280,000; AID 1468; note: nearly all actives have a fitted effect of over 55% in size
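FP of Alexa 594-tau after heparin (20 uM) induction. Substrate: human K18 P301L, 15 uM unlabeled, 0.24 uM labeled. Buffer 100 mM sodium acetate pH 7. 6 hr, 37 C.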
Tau ThT inhib: blocks human tau fibril formation measured by thioflavin T; hit rate 2.1% among 270,000; P10636; AID 1460; Potency, µM (titrated, usually from 57.4 µM), actives largely listed as inhibitors; recombinant tau K18 P301L, heparin-induced fibrillization, ThT fluorescence; note: nearly all actives have a fitted effect of over 55% in size
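Using a mix of unlabeled (15 uM) and Alexa 594-labeled (0.24 uM) tau K18 P301L, heparin-triggered fibrillization over 6 hr at 37 C was scored by ThT fluorescence.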
HPGD inh: HPGD (human) dehydrogenase inhibition. purified HPGD, NADH fluorescence kinetic, PGE2 substrate. AID 894. Potency, µM, hits mostly inhibitors. P15428. hit rate 4.3% among 150,000; active = well fitted inhibition curve with a large enough effect, not every such curve was filed as active; inconclusive = small, poorly fitted or top-dose-only effect, or another doubt; inactive = no such curve, though single readings can be large or run the other way
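NADH formation kinetics: reaction with 30 uM PGE2 and 1 mM NAD+ (final), 20 nM enzyme, Tris-HCl pH 8 with Tween 20, after 15 min compound preincubation at room temperature. Fluorescence change, last versus first of five reads.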
Hits are given with their value; i = inactive; ? = inconclusive; nt = not tested or not shown; [ ] = another dose, or the depositor's remark. Unless noted, calls come from the whole dose curve; as a rule, active = well fitted curve in the direction sought with a large enough effect; inconclusive = small, poorly fitted or top-dose-only effect, or another doubt; inactive = no such curve, though single readings can be large; an effect the other way counts as inactive or inconclusive.

SMILES	NPSR antag	Tau fluor cs	ALDH1A1 block	Tau fibril FP	Tau ThT inhib	HPGD inh
COc1ccc(C(=O)N2CCC3(CCN(Cc4nccs4)CC3)CC2)cc1	nt	nt	i	nt	nt	i
Cc1nc(NCCc2ccccc2F)c(C#N)c(C)c1[N+](=O)[O-]	i	i	14.1µM	i	i	i
COc1cccc(NC(=S)N(CCc2c(C)[nH]c3ccc(C)cc23)Cc2cccs2)c1	i	i	i	i	i	i
CCC(=O)Nc1sc2c(c1C(N)=O)CCC2	i	i	i	i	i	i
c1ccc(CSc2ccc(-c3cccnc3)nn2)cc1	i	i	i	?	i	nt
COc1cc(NC(=S)N2CCN(C(=O)c3ccco3)CC2)c(OC)cc1Cl	i	i	25µM	i	i	32µM
Cc1ncc(CO)c(CN)c1O	nt	nt	i[13.5 µM]	nt	nt	i
Cc1ccc2c(C)cc(=S)[nH]c2c1	i	i	i	i	i	nt
Cc1ccccc1OCCSc1nc2ccc(NC(=O)c3cccc(F)c3)cc2s1	nt	?	nt	14µM	?	nt
COc1ccc(NS(=O)(=O)c2cccc(C(=O)O)c2)cc1	i	i	i	i	i	i
Cc1n[nH]c(C)c1CNCc1c(C(=O)N2CCCCCCC2)nc2ccc(Cl)cn12	i	i	nt	i	i	nt
CCOc1ccc(N2C(=O)CC(SCCN)C2=O)cc1 (stereo unspecified)	i	i	3.2µM	i	i	i
Cc1ccc(CN(C(=O)c2ccco2)C(C(=O)NC2CCCC2)c2cccnc2)cc1 (stereo unspecified)	i	i	i	i	i	nt
CCOC(=O)c1c(NC(=O)CSc2nc3cccnc3n2C)sc(C(C)=O)c1C	?	i	i	i	i	i
COc1ccc(NC(=O)/C=C/c2ccccc2[N+](=O)[O-])c(OC)c1	i	?	?	i	13µM	i
COc1ccc(CN2CCN(C(=O)c3ccco3)CC2)cc1OC	i	i	20µM	i	i	nt
CCCc1cc(=O)[nH]c(SCC(=O)c2ccc3c(c2)NC(=O)CO3)n1	i	i	nt	i	i	nt
COc1ccc(-c2cc(CS(=O)(=O)c3ccccc3)on2)cc1	i	i	?	i	i	nt
CC(=O)Oc1ccc2c(c1)O/C(=C\c1ccncc1)C2=O	i[7.67 µM]	i	nt	i	i	nt
O=C(NCCNC(=O)c1cc(OCC(F)(F)F)ccc1OCC(F)(F)F)Nc1ccc(Cl)cc1	i	i	i	?	i	i
Cc1ccc(CNC(=O)Nc2cc(C(=O)NCc3cccc(F)c3)ccc2N2CCCC2)cc1	nt	i	nt	i	i	nt
Cc1cccc(NC(=O)Cn2cc(C(=O)C3CCCCC3)c3ccccc32)c1	nt	i	nt	?	i	nt
CN1CCN(C(=O)c2cc3nc(-c4ccc(Cl)cc4)cc(C(F)(F)F)n3n2)CC1	i	i	?	i	i	?
O=[N+]([O-])c1cccc(/C=N/n2c(-c3cccnc3)n[nH]c2=S)c1	i	i	10µM	i	i	20µM
Cc1cc2c(n1-c1ccc(C(=O)NCCc3ccc(Cl)cc3)cc1)CCCC2	nt	i	nt	?	?	nt
SMILES	NPSR antag	Tau fluor cs	ALDH1A1 block	Tau fibril FP	Tau ThT inhib	HPGD inh
Cc1ccc(/C=C/C(=O)Nc2ccc(Oc3ccccc3)cc2)o1	i	?	24µM	i	?	25µM
O=C(CCc1ccc(S(=O)(=O)N2CCOCC2)cc1)Nc1ccc2c(c1)OCCO2	i	i	nt	i	i	nt
COc1ccccc1CC(=O)NCC1CCCO1 (stereo unspecified)	i	i	i	i	i	25µM
Cc1ccc(OCc2n[nH]c(=S)n2C2CCCCC2)cc1	i	i	14µM	i	i	14µM
CCc1c(C)[nH]n(-c2nc(-c3cccc([N+](=O)[O-])c3)cs2)c1=O	i	?	14µM	i	?	i
Cc1cc(Cc2cc(C)c(N)cc2C)c(C)cc1N	i	i	22µM	i	i	nt
CC(C)c1ccc(C2C(C#N)=C(N)N3C(=C2C#N)Sc2ccccc23)cc1 (stereo unspecified)	7.94µM	i	i	i	i	?
COc1ccc(NS(=O)(=O)c2ccc(Oc3cccc(C(=O)O)c3)cc2)cc1	i	i	0.71µM	i	i	nt
CC(C)C12CN3CC(C(C)C)(CN(C1)C3c1ccc3c(c1)OCO3)C2=O (stereo unspecified)	i	i	7.9µM	i	i	i
CC(=O)N/N=C(\N)c1nonc1N	i	i	nt	i	nt	nt
CC(/C=N/n1c(-c2cc(C)[nH]n2)n[nH]c1=S)=C\c1ccccc1	i	i	i	i	?	10µM
CCOC(=O)c1c(NC(=O)Nc2ccc(F)cc2)sc2c1CCN(C)C2	?	i	i	i	i	nt
C=C[C@]1(C)Cc2occ(C)c2C[C@H]1C(=C)C(=O)O	nt	i	11µM	i	i	i
COc1ccc(OC)c(C(=O)COC(=O)C2CC3CCCC(C2)C3=O)c1 (stereo unspecified)	i	i	7.1µM	i	i	i
O=C(/C=C/c1ccccc1Cl)N(Cc1ccccc1)C1CCS(=O)(=O)C1 (stereo unspecified)	i	i	11µM	i	i	i
C[C@H](N)c1nnc(SCC(=O)c2ccc(Cl)cc2)o1	i	i	20µM	i	i	i
COc1ccc(/C=N\Nc2ccc([N+](=O)[O-])cc2)c(C(=O)O)c1OC	i	i	i	i	13µM	nt
Cc1cc(NC(=O)Nc2cccc(Cl)c2)n(-c2ccccc2)n1	i	?	nt	?	i	nt
